Assay outcomes: PubChem, National Center for Advancing Translational Sciences (NCATS)
Cruzain noTriton: blocks cruzain activity in detergent-free assay; P25779; hit rate 2.3% among 200,000; AID 1476; purified cruzain, Z-FR-AMC fluorescence, no detergent; Potency, µM, hits mostly inhibitors; also: nearly all actives have a fitted effect of over 40% in size
Target sequence (P25779 123-467 limits assumed): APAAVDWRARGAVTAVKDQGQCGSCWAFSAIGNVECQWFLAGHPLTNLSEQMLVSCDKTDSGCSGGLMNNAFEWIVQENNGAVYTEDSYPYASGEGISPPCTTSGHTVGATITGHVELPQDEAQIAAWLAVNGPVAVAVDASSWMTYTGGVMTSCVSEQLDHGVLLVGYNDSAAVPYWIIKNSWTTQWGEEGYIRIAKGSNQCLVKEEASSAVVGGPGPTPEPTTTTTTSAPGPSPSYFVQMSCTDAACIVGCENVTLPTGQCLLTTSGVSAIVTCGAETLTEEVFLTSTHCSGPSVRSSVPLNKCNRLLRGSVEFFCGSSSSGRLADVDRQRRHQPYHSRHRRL
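Purified cruzain at 1.5 nM, pre-incubated 15 min with compound at room temperature in 100 mM sodium acetate pH 5.5, 5 mM DTT, 0.00005% Triton X-100. Reaction started with 2 uM Z-FR-AMC; AMC fluorescence increase over 60 s gives rate.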
NS1 inh: influenza NS1 inhibition; Potency, µM (doses to about 46.1 µM); AID 2326; hit rate 0.4% among 270,000; calls by dose curve; also: actives are rising curves; nearly all actives have a fitted effect of over 50% in size
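Growth recovery, yeast-based: influenza A NS1 expressed in S. cerevisiae causes slow growth, and suppressors are detected by OD600. The parent strain without NS1 is used as positive control.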
Cruzain inh Det: blocks cruzain activity in presence of Triton detergent; hit rate 0.43% among 200,000; purified cruzain, Z-FR-AMC fluorescence, 0.01% Triton; AID 1478; P25779; Potency, µM, hits mostly inhibitors; also: nearly all actives have a fitted effect of over 40% in size
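Detergent-containing run (0.01% Triton X-100) in acetate buffer pH 5.5 with 5 mM DTT: enzyme at 1.5 nM final, 15 min compound preincubation at room temperature, then 2 uM Z-FR-AMC substrate. Activity taken as 60 s fluorescence increase at 360/450 nm.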
A number is an active result. Only a selection was taken, and hits are over-represented in it overall. Unless noted, calls follow the shape of the dose curve; as a rule, active = well fitted curve in the direction sought with a large enough effect; inconclusive = small, poorly fitted or top-dose-only effect, or another doubt; inactive = no such curve, though single readings can be large; an effect the other way counts as inactive or inconclusive.

Results for O=C1c2ccccc2C(=O)N1CCCc1nc2ccccc2c(=O)n1Cc1ccco1 ?
Cruzain noTriton: inactive; NS1 inh: inactive; Cruzain inh Det: inactive

Results for COc1ccc(-c2nc3c(c(=O)[nH]c(=O)n3Cc3ccccc3)n2CCO)cc1 ?
NS1 inh: inactive

What do the screens show for `CCc1ccc(NC(=O)Cn2c(=O)n(Cc3nc(-c4ccccc4)no3)c(=O)c3cc4c(cc32)OCO4)cc1`?
Cruzain noTriton: 16µM; Cruzain inh Det: inactive

How did COc1ccc2[nH]c3c(c2c1)CCN1C(=O)N([C@@H](C)C(=O)NC2CCCC2)C(=O)[C@]31C do in these assays?
NS1 inh: inactive

What do the screens show for `COc1ccc(Nc2nc(NCC3CCCO3)c3ccccc3n2)c(OC)c1` (stereo not given)?
NS1 inh: inactive

How did Nc1c(C(=O)c2ccccc2)sc2snc(SCC(=O)c3ccccc3)c12 do in these assays?
Cruzain noTriton: 12.6µM; NS1 inh: inactive; Cruzain inh Det: inactive

What do the screens show for `Cc1ccccc1Oc1ncnc2oc(-c3ccccc3)cc12`?
Cruzain noTriton: inactive; NS1 inh: inactive; Cruzain inh Det: inactive

How did O=C(/C=C/c1cccs1)c1ccc(NC(=O)c2cccc(Br)c2)cc1 do in these assays?
Cruzain noTriton: 16µM; NS1 inh: inactive; Cruzain inh Det: inactive

What do the screens show for `O=C(Nc1ccccc1C(F)(F)F)c1cc(-c2ccc3c(c2)OCCO3)on1`?
Cruzain noTriton: inactive; Cruzain inh Det: inactive

How did Cc1cc(/C=C2/NC(=O)N(Cc3ccccc3F)C2=O)c(C)n1C(C)C do in these assays?
Cruzain noTriton: 25.1µM; NS1 inh: inactive; Cruzain inh Det: inactive

How did CS(=O)(=O)N1CCN(c2ccc(NC(=O)CSc3ccc(Cl)cc3)cc2)CC1 do in these assays?
Cruzain noTriton: 4µM; NS1 inh: inactive; Cruzain inh Det: inactive

Results for CCc1nc2ccccc2n1CCCCOc1ccc(C)cc1 ?
Cruzain noTriton: inactive; Cruzain inh Det: inactive

Results for COc1ccc(CNC(=O)C2=C(C)C(=O)OC23CCCCC3)cc1 ?
Cruzain noTriton: inactive; Cruzain inh Det: inactive

What do the screens show for `COc1ccccc1OC(C)C(=O)N1CCC(Cc2ccccc2)CC1` (stereo not given)?
NS1 inh: inactive

What do the screens show for `CC(=O)c1cc(NC(=O)c2ccc(C)cc2)c(=O)oc1C`?
NS1 inh: inactive

Results for O=C(CN1CCN(c2ccccn2)CC1)Nc1cccc(Br)c1 ?
NS1 inh: inactive

How did CN(CC(=O)NCc1cccc(F)c1)C(=O)c1ccco1 do in these assays?
Cruzain noTriton: inactive; NS1 inh: inactive; Cruzain inh Det: inactive

How did O=S(=O)(N1CCOCC1)N1CCOCC1 do in these assays?
NS1 inh: inactive

How did Cc1ccc2c(CN3CCN(S(=O)(=O)/C=C/c4ccccc4)CC3)cc(=O)oc2c1 do in these assays?
Cruzain noTriton: 25.1µM; NS1 inh: inconclusive; Cruzain inh Det: inactive

How did Cc1cccc(C)c1N1C(=O)CC(N2CCSCC2)C1=O (stereo not given) do in these assays?
NS1 inh: inactive

What do the screens show for `CN(C#N)c1nc(N2CCOCC2)nc(N2CCOCC2)n1`?
NS1 inh: inactive

How did CCOc1ccc(-c2nc(SCC(=O)NCCCOC)c(-c3ccccc3)[nH]2)cc1 do in these assays?
Cruzain noTriton: inactive; Cruzain inh Det: inactive

What do the screens show for `Cc1cccc(NC(=O)CSc2nnc(Cc3ccccc3)o2)c1`?
NS1 inh: inactive

How did O=C(CSc1nnc(CNC(=O)c2ccc(F)cc2)o1)NCCc1ccccc1 do in these assays?
NS1 inh: inactive

How did COC(=O)c1cc(=O)n2c(sc3ccccc32)c1C#N do in these assays?
NS1 inh: inactive

Results for COc1ccc(-c2cc(C3CC3)nc3sc(C#N)c(N)c23)cc1 ?
Cruzain noTriton: inactive; NS1 inh: inactive; Cruzain inh Det: inactive

Results for Cc1ccc(N=Cc2nc(/C=C/c3cccc([N+](=O)[O-])c3)oc2O)cc1 ?
Cruzain noTriton: 5.01µM; NS1 inh: inactive; Cruzain inh Det: inactive

Results for COc1ccc([N+](=O)[O-])cc1C1NN=C(c2ccccc2O)S1 (stereo not given) ?
Cruzain noTriton: 20µM; NS1 inh: inactive; Cruzain inh Det: inactive

What do the screens show for `Cn1c2ccc(F)cc2c2nnc(SCCN3CCCCC3)nc21`?
Cruzain noTriton: 13µM; NS1 inh: inactive; Cruzain inh Det: 14µM

What do the screens show for `COc1cc(OC)cc(C(=O)N/N=C/c2ccc(OC)c(COc3ccc4ccccc4c3)c2)c1`?
Cruzain noTriton: 7.9µM; NS1 inh: inconclusive; Cruzain inh Det: inactive

How did Cc1cc(C)n2nc(C(=O)NNC(=O)c3ccc(Cl)cc3)nc2n1 do in these assays?
NS1 inh: inactive

Results for Cc1ccc(NC(=O)c2ccc(NC(=O)CCS(=O)(=O)c3cccs3)cc2)cc1F ?
Cruzain noTriton: inactive; Cruzain inh Det: inactive

What do the screens show for `CCOC(=O)c1[nH]c2c(c1Cc1ccccc1)C(=O)CC(c1ccc(C(C)(C)C)cc1)C2` (stereo not given)?
Cruzain noTriton: 10µM; Cruzain inh Det: inactive

Results for COc1ccc(-c2csc(NC(=O)c3ccc(S(=O)(=O)N4CCc5ccccc5C4)cc3)n2)cc1 ?
Cruzain noTriton: 5.01µM; NS1 inh: inactive; Cruzain inh Det: inactive

How did O=C(CNS(=O)(=O)c1ccccc1)OCC(=O)c1ccccc1Cl do in these assays?
NS1 inh: inactive

How did COc1ccc(OCCSCc2nnc(NC(=O)Nc3ccc(Cl)cc3)s2)cc1 do in these assays?
Cruzain noTriton: 13µM; NS1 inh: inactive; Cruzain inh Det: inactive

What do the screens show for `Cc1c(C(=O)OCC(=O)Nc2ccc(S(N)(=O)=O)cc2)oc2c1ccc1ccccc12`?
NS1 inh: inactive

What do the screens show for `Cc1cc(Cc2cc(C)c(N)cc2N)c(N)cc1N`?
Cruzain noTriton: inactive; NS1 inh: 8.91µM; Cruzain inh Det: inactive

How did Cc1nc(N)sc1-c1csc(Nc2cccc(O)c2)n1 do in these assays?
NS1 inh: inactive

Results for Cc1ccc(-n2c(=O)[nH]c3c(C(N)=O)nc(C(C)C)nc32)cc1 ?
NS1 inh: inactive

How did COc1ccc(Nc2nnc(SC(C(=O)Nc3ccc(OC)c(Cl)c3)c3ccccc3)s2)cc1 (stereo not given) do in these assays?
Cruzain noTriton: 6.3µM; NS1 inh: inactive; Cruzain inh Det: inactive

Results for COC(=O)[C@@]1(Cc2ccc(F)cc2)[C@H]2c3cc(C(=O)N4CCCC4)n(CCc4c[nH]c5cc(F)ccc45)c3C[C@H]2CN1C(=O)c1ccccc1 ?
Cruzain noTriton: inconclusive; Cruzain inh Det: inactive

Results for O=S(=O)(NC(=NCc1ccccc1)c1ccccc1)c1ccc(Br)cc1 ?
NS1 inh: inactive

How did Cn1c(SCC(=O)Nc2cccc(F)c2)nc2c(c1=O)SCC2 do in these assays?
NS1 inh: inactive

How did CC(=O)NCCc1nc2ccccc2n1CCCCOc1ccccc1 do in these assays?
NS1 inh: inactive

How did CCOc1ccc(CNc2ccc3c(c2)nc(C)n3C)cc1 do in these assays?
Cruzain noTriton: inactive; NS1 inh: inactive; Cruzain inh Det: inactive
